What all share (test): NCI-60 one-dose screen, 48 h (100 = growth as untreated, 0 = no growth, -100 = all killed)
One assay has as its system NCI-H23 lung. The following applies: 10 µM unless noted.
In a further assay the test system is NCI-H226 lung. The following applies: 10 µM unless noted.
Another assay concerns NCI-H322M lung. The following applies: 10 µM unless noted.
The subject of another assay is NCI-H460 lung. The settings on record: 10 µM unless noted.
Another assay relates to HOP-92 NSCLC. The settings on record: 10 µM.
Another assay deals with NCI-H522 lung. The settings on record: 10 µM.
Another assay relates to A549/ATCC NSCLC. The following applies: 10 µM unless noted.
Another assay has as its system 786-0 renal. The following applies: 10 µM unless noted.
The next assay relates to COLO 205 colon. The following applies: 10 µM unless noted.
The test system of a further assay is DU-145 prostate. The following applies: 10 µM unless noted.
For the next assay, the system named is K-562 leukemia. The following applies: 10 µM unless noted.
The next assay relates to MALME-3M melanoma. The following applies: 10 µM unless noted.
A further assay relates to MDA-MB-231 breast. The settings on record: 10 µM unless noted.
Another assay concerns RXF 393 renal. The following applies: 10 µM unless noted.
A further assay deals with SF-268 CNS. The settings on record: 10 µM unless noted.
Another assay concerns SF-295 CNS. The settings on record: 10 µM unless noted.
The subject of a further assay is SF-539 CNS. The following applies: 10 µM unless noted.
The next assay has as its system UACC-257 melanoma. The following applies: 10 µM unless noted.
A further assay concerns M14 melanoma. The settings on record: 10 µM unless noted.

Here are results for four compounds from PubChem BioAssay (NCI).

Each structure is given as a SMILES string. About 83,000 compounds went through this panel and 20% of them were active in at least one assay; those are over-represented in the sample as a whole.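 Cells were grown in 96-well plates and exposed to the test compound at a single concentration for 48 hours; results are reported as percent growth, with values below 10 considered active.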 A number with no mark means an inactive call. The source made the active and inactive calls.

Regarding `O=C(Nc1ccc(Cl)cn1)C1(c2ccccc2)CCCCC1`, the growth in the assay on NCI-H23 lung is 114%; in the assay on NCI-H226 lung it was 103%; with NCI-H322M lung, 119%; with NCI-H460 lung, 102%; in the assay on HOP-92 NSCLC it was 60.7%; with NCI-H522 lung, 140%. In addition, the growth with A549/ATCC NSCLC was 110%; in the assay with 786-0 renal, 97.5%; in the assay on COLO 205 colon, 103%; with DU-145 prostate, 86.5%; in the assay on K-562 leukemia, 67.1%; in the assay on MALME-3M melanoma, 112%. Besides, the growth with MDA-MB-231 breast was 87.7%; in the assay on RXF 393 renal it was -1.25% (active); in the assay on SF-268 CNS, 108%; in the assay on SF-295 CNS, 110%; in the assay with SF-539 CNS it was 96.7%; in the assay on UACC-257 melanoma it was 109%.
In the case of `CCOC(=O)C1=C(c2ccccc2)NC(=O)NC1CN1C(=O)c2ccccc2C1=O` (centres undefined), the growth in the assay on NCI-H23 lung was 93.9%; in the assay on NCI-H226 lung, 105%; with NCI-H322M lung, 118%; in the assay on NCI-H460 lung, 105%; in the assay with HOP-92 NSCLC, 72.9%; in the assay with NCI-H522 lung, 108%. The growth was 127% in the assay on A549/ATCC NSCLC; 102% with 786-0 renal; 116% in the assay on COLO 205 colon; 105% with DU-145 prostate; 50.6% with K-562 leukemia; 71.2% in the assay on MALME-3M melanoma. Further, the growth is 108% in the assay on MDA-MB-231 breast; 116% in the assay with RXF 393 renal; 93.7% with SF-268 CNS; 115% with SF-295 CNS; 106% in the assay on SF-539 CNS; 112% in the assay on UACC-257 melanoma.
`[2H]c1nc(=Nc2cc(NC(=O)C=C)c(N(C)CCN(C)C)cc2OC)[nH]c(-c2cn(C([2H])([2H])[2H])c3ccccc23)c1[2H]`: the growth with NCI-H23 lung was 60.3%; in the assay on NCI-H226 lung, 75.2%; with NCI-H322M lung, 2.1% (active); with NCI-H460 lung, 57.3%; with HOP-92 NSCLC, 22.9%; in the assay with NCI-H522 lung, 13.3%. In addition, the growth is 40.6% in the assay on A549/ATCC NSCLC; 48.7% in the assay with 786-0 renal; 29.4% in the assay with COLO 205 colon; 45% with DU-145 prostate; -18.3% (active) in the assay on K-562 leukemia; 8.26% (active) in the assay on MALME-3M melanoma. The growth in the assay on MDA-MB-231 breast is 54%; in the assay with RXF 393 renal, 44.1%; in the assay on SF-268 CNS, 51.2%; in the assay on SF-295 CNS, 85.4%; with SF-539 CNS, 40.5%; in the assay on UACC-257 melanoma it was -2.01% (active). Also, the growth in the assay on M14 melanoma is -52.7% (active).
In the case of `COc1cc(-c2c3c(cn2CCN2CCCCC2)-c2oncc2CC3)cc(OC)c1OC`, the growth with NCI-H23 lung was 98.6%; in the assay with NCI-H226 lung it was 90.2%; in the assay with NCI-H322M lung, 110%; in the assay with NCI-H460 lung it was 101%; in the assay on HOP-92 NSCLC it was 81.8%; in the assay with NCI-H522 lung it was 90.9%. The growth with A549/ATCC NSCLC was 101%; with 786-0 renal it was 105%; in the assay on COLO 205 colon, 103%; in the assay on DU-145 prostate it was 109%; in the assay on K-562 leukemia, 108%; in the assay on MALME-3M melanoma, 110%. The growth is 109% in the assay on MDA-MB-231 breast; 100% in the assay with RXF 393 renal; 94.7% in the assay on SF-268 CNS; 97.6% in the assay on SF-295 CNS; 94% in the assay on SF-539 CNS; 109% in the assay on UACC-257 melanoma. Further, in the assay with M14 melanoma, the growth was 105%.
